The values that follow come from PubChem BioAssay (EPA / NIEHS).

Structures are written as SMILES. Results filed as inconclusive are left out. Calls of active or inactive are those of the source. The calls were made as follows: active = hit-call score of the fitted dose curve at least 0.9, where 1 is the maximum; inconclusive = response in the unintended direction; inactive = score below 0.9.

The term AC50 denotes the midpoint of the concentration-response curve, whichever way the signal moves.

For this test, the target named is human Caspase 4 (CASP4), CASP4 (gene 837) (UniProt P49662). Put plainly: NVS_ENZ_hCASP4: NovaScreen (NVS) Enzymatic Assay for human Caspase 4 (CASP4) (AID 2283143). Here is the method: NVS_ENZ_hCASP4 is a biochemical, single-readout assay that uses extracted gene-proteins from E. coli in a cell-free assay. Measurements were taken 2 hours after chemical dosing in a 96-well plate.NVS_ENZ_hCASP4 is one of one assay component(s) measured or calculated from the NVS_ENZ_hCASP4 assay. It is designed to make measurements of enzyme activity, a form of enzyme reporter, as detected with fluorescence intensity signals by Fluorescence technology.Data from the assay component NVS_ENZ_hCASP4 was analyzed into 1 assay endpoint. This assay endpoint, NVS_ENZ_hCASP4, was analyzed in the positive analysis fitting direction relative to DMSO as the negative control and baseline of activity. Using a type of enzyme reporter, loss-of-signal activity can be used to understand changes in the enzymatic activity as they relate to the gene CASP4. Furthermore, this assay endpoint can be referred to as a primary readout, because this assay has produced multiple assay endpoints where this one serves a enzymatic activity function. To generalize the intended target to other relatable targets, this assay endpoint is annotated to the protease intended target family, where the subfamily is cysteine protease.
Sequence of human Caspase 4 (CASP4), CASP4 (gene 837) (P49662 whole entry, looked up): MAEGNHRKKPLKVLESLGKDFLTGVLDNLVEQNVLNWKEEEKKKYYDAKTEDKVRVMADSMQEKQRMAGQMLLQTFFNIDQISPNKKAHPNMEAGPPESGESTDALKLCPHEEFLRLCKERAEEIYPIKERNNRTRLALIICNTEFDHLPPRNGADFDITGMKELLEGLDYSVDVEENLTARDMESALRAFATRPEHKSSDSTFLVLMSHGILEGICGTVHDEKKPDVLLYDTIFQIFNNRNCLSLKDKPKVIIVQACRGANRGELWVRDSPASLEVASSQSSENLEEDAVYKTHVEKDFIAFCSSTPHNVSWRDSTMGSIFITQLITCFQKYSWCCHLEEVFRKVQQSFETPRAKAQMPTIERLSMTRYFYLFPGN
Binding assays used specific radioligands (tritiated, iodinated) with non-radioactive competitive displacement ligands in agonist or antagonist protocols (as indicated) and various reference compounds and inhibitors to titrate specific binding to receptors and transporters. Most enzyme assays (CYPs, kinases, phosphatases, proteases, HDACs) used recombinant protein and specific substrates (fluorescence mostly, some colorimetric and radioactive) and inhibitors, followed by a biochemical separation of substrate and product. All assays for the biochemical HTS were initially run in duplicate at a single concentration (10 uM for CYP450 assays and 25 uM for all others). Assay-chemical combinations meeting a pre-defined threshold (e.g., 30% inhibition and other criteria defined below) were then run in singleton concentration-response format with maximum concentration of 20 uM for CYPs and 50 uM for all others. Each assay was run with positive and negative controls, and concurrent controls on every plate. The follow-up (secondary) screen tested active chemical-pairs in concentration series, as well as a few additional assays not tested in the primary screen, some selected negative inactives, and several cases re-run in the concentration series for confirmatory purposes.
Turning to `COc1cc(-c2nc(NC(=O)c3cc4cc(C)cc(C)c4n3CC(=O)O)sc2CCC2CCCCC2)c(OC)cc1Cl`, the concentration at half-maximal activity (AC50) is 14.3 µM (active).

`CCc1c(C(=O)NN2CCCCC2)nn(-c2ccc(Cl)cc2Cl)c1-c1ccc(Br)cc1`: the outcome was inactive.

With `CC1=C(/C=C/C(C)=C/C=C/C(C)=C/CO)C(C)(C)CCC1`, the molecule was classed as inactive.

For `Cc1nc(-c2ccc3c(c2)CCN(CCC2CCC(NC(=O)/C=C/c4ccc(F)cc4)CC2)CC3)no1` (configuration not stated), the outcome was inactive.

Turning to `CCCCc1ccc2c(n1)[C@@H](c1ccc(OC)cc1C[C@H](C)C(=O)O)[C@H](C(=O)O)[C@H]2c1ccc2c(c1)OCO2`, the molecule was called inactive.

As to `CCOc1ccc2c(c1)C(C)=CC(C)(C)N2`, the concentration at half-maximal activity (AC50) was 15.1 µM (active).

For `Cc1ccc(C(C)C)c(O)c1`, the molecule was classed as inactive.

In the case of `COc1cc(S(=O)(=O)O)c(C)cc1N=Nc1c(O)ccc2cc(S(=O)(=O)O)ccc12`, the AC50 is 25 µM (active).

`Cc1cccc([N+](=O)[O-])c1C`: the molecule was called inactive.

On to `Nc1ccc2c(c1)C(=O)c1ccccc1C2=O`, for which the AC50 was 18.9 µM (active).

For `O=c1c(O)c(-c2ccc(O)c(O)c2)oc2cc(O)cc(O)c12`, the molecule was called inactive.

For the molecule `COc1ccc(S(=O)(=O)N2C(=O)[C@@](c3ccccc3OC)(N3C[C@H](O)C[C@H]3C(=O)N(C)C)c3cc(Cl)ccc32)c(OC)c1`, the molecule was classed as inactive.
